Experimental data reported in PubChem BioAssay AID1347076 (National Center for Advancing Translational Sciences (NCATS), 2019).
Where “and” joins values, the source holds several entries; their conditions need not be identical. Equal entries are not always repeated. The whole screen tested about 400,000 compounds, of which about 13,000 (3.2%) were called active. Entries that show only a call come without a potency. About 18% were inconclusive and are not listed. Calls come from the whole dose curve; as a rule, active = well fitted cell-killing curve with a large enough effect; inconclusive = small, poorly fitted or top-dose-only effect, or effect the other way; inactive = flat fitted curve, though single readings scatter. For the sample, actives were picked, then their nearest neighbours and some compounds at random.

Assay: qHTS assay for MDR1-selective chemotherapeutics: Primary screen using the drug-selected MDR subline cells KB-V1; note: nearly all actives have a fitted effect of over 60% in size
Conditions: KB-V1 MDR cells viability, CellTiter-Glo, 72 h; series mostly up to 46.1 µM
Procedure, shortened: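 Potencies derive from concentration-effect curves fitted to normalized luminescence (CellTiter-Glo) of KB-V1 cells treated for 72 h at 37 degrees C in phenol-red-free DMEM containing 10% FBS.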
Potency is the fitted concentration of half-maximal effect.

| Structure (SMILES) | Potency |
| --- | --- |
| N#CCCN(C(=S)Nc1ccc(Cl)c(Cl)c1)C1CCCCC1 | inactive |
| S=C(NN=Cc1ccccn1)Nc1ccccn1 | inactive |
| COc1ccc(OCCNC(=O)c2cc(C3CC3)nc3c2cnn3C(C)C)cc1 | 8.2 µM (active) |
| CCOc1ccccc1NC(=O)C1CCCN(C(=O)Nc2ccccc2)C1 (configuration not stated) | inactive |
| CCOC(=O)C1CCCN(C(=O)C2CCN(S(=O)(=O)c3ccc(Cl)c(C(F)(F)F)c3)CC2)C1 (configuration not stated) | 20.6 µM (active) |
| O=C(C[C@H]1C[C@H]2c3cc(NS(=O)(=O)c4ccc(F)cc4)ccc3O[C@H]2[C@H](CO)O1)NCc1cc(F)ccc1F | inactive |
| O=C(NC1CC1)c1cccc(Br)c1 | inactive |
| CC(=O)Nc1ccc(SC[C@H](Cc2ccccc2)N2CC[C@@H](C)CCC2=O)cc1 | inactive |
| CCC(c1nnnn1C1CCCC1)N(Cc1cccs1)Cc1cc2cccc(C)c2[nH]c1=O (configuration not stated) | 23.1 µM (active) |
| O=C(O)C(=Cc1ccc([N+](=O)[O-])cc1)CCc1ccccc1 | inactive |
| COc1ccc(CCNC(=O)Cn2c(=O)n(-c3ccccc3)c(=O)c3c(C)c(C)sc32)cc1OC | inactive |
| S=c1[nH]c(-c2cccs2)cn1-c1ccccc1 | inactive |
| COc1ccc(CN2C(=O)C(CC(=O)NCc3cccc4ccccc34)CC(C(=O)N3CCOCC3)=C2C)cc1 (configuration not stated) | inactive |
| Cc1ccc(C(=O)OCC(=O)N2CCCCCC2)cc1S(=O)(=O)N1CCOCC1 | 14.6 µM (active) |
| CC(=O)Nc1ccc2nc(NC(=O)CS(=O)(=O)c3ccc(F)cc3)sc2c1 | inactive |
| CC1CCCCN1S(=O)(=O)c1ccc(F)c(C(=O)Nc2ccccc2C(F)(F)F)c1 (configuration not stated) | inactive |
| C=CCn1c(SCc2csc(C)n2)nc2scc(-c3ccc(C)o3)c2c1=O | 11.6 µM (active) |
| CC[C@]1(O)CC2CN(CCc3c([nH]c4ccccc34)[C@@](C(=O)OC)(c3cc4c(cc3OC)N(C=O)[C@H]3[C@@](O)(C(=O)OC)[C@H](OC(C)=O)[C@]5(CC)C=CCN6CC[C@]43[C@@H]65)C2)C1 (some centres not stated) | 20.6 µM (active) |
| CCCCNC(=O)c1ccccc1NC(=O)c1ccccc1N(C)S(C)(=O)=O | 23.1 µM (active) |
| CN(C)CCCN(C(=O)c1ccc(S(=O)(=O)N2CCCCCC2)cc1)c1nc2cc3c(cc2s1)OCCO3 | inactive |
| O=C(NCCN1CCOCC1)C1CCN(S(=O)(=O)c2ccccc2)CC1 | inactive |
| O=C(Nc1ccc2c(c1)CCC2)c1cccc(S(=O)(=O)Nc2ccccc2Cl)c1 | 20.6 µM (active) |
| COc1ccc(-c2cc(NCc3ccc(F)cc3)n3cnnc3n2)cc1 | inactive |
| COCc1ccc(C(=O)N2CCc3c([nH]c4ccccc34)C2c2ccccn2)s1 (configuration not stated) | 18.4 µM (active) |
| O=C(c1cn2ccccc2n1)N1CCc2c([nH]c3ccccc23)C1c1ccccn1 (configuration not stated) | inactive |

| Structure (SMILES) | Potency |
| --- | --- |
| CCn1cc(CN2CCC(C(=O)Nc3cccc(-c4cccc(Cl)c4)c3)CC2)cn1 | inactive |
| CCOC(=O)c1c(NC(=S)SC)sc(C(=O)N2CCc3ccccc3C2)c1C | inactive |
| CC(C)CNC(=O)C(=O)NCC(c1ccc2c(c1)OCO2)N1CCOCC1 (configuration not stated) | inactive |
| CCCCCCN1CCN(C2CN(Cc3cn(Cc4ccc(F)cc4)nn3)S(=O)(=O)C2)CC1 (configuration not stated) | inactive |
| Cc1cccc(C(=O)OCC(=O)Nc2ccc(F)cc2)c1 | inactive |
| CCOC(=O)C1=C(C)Nc2nc3ccccc3n2C1c1cccs1 (configuration not stated) | 3.26 µM (active) |
| CC(=O)Nc1cc(-c2ccc(N3CCN(C)CC3)cc2)cn2c(-c3cccc(C(=O)N(C)C)c3)cnc12 | inactive |
| Oc1c(C(c2ccc(F)cc2)N2CCN(Cc3ccccc3)CC2)sc2nc(-c3ccco3)nn12 (configuration not stated) | inactive |
| O=c1[nH]c(N2CCN(Cc3ccc4c(c3)OCO4)CC2)nc2c1CCCC2 | inactive |
| C[C@H]1CN([C@@H](C)CO)C(=O)CCCn2cc(nn2)CO[C@@H]1CN(C)S(=O)(=O)c1cccc(C#N)c1 | inactive |
| CCc1ccc([C@@H]2CC(=O)[C@@H]3CN(S(=O)(=O)c4ccc(C)cc4)[C@H](c4ccc(Cl)cc4)C[C@@H]3N2S(=O)(=O)c2ccc(C)cc2)cc1 | inactive |
| CCC(C)N1C(=O)S/C(=C/c2ccc(Sc3nc4ccccc4[nH]3)o2)C1=O (configuration not stated) | 5.17 µM (active) |
| Nc1ncnc2c1ncn2[C@@H]1O[C@H](C(=O)N2CCSC2)[C@@H](O)[C@H]1O | inactive |
| O=C(Nc1cccc2ccccc12)NC1CC1 | inactive |
| CSc1ncccc1C(=O)N1CCCC(Nc2ccc(F)c(F)c2)C1 (configuration not stated) | inactive |
| Cc1ccc(C(=O)NNC(=O)OC(C)(C)C)c(Cl)c1 | inactive |
| CN(C)c1ccc(/C=C/c2c3ccccc3nc3ccccc23)cc1 | inactive |
| COc1cccc(NC(=O)N(C)C[C@@H]2Oc3ncc(Br)cc3C(=O)N([C@@H](C)CO)C[C@H]2C)c1 | inactive |
| COc1ccc(CN(C)C(=O)CC(c2ccccc2)c2ccccc2)cc1 | inactive |
| CNC(=O)C[C@H]1C(=O)N(c2ccc(OC)cc2)C[C@@H]1Cc1ccccc1 | inactive |
| CCCCC(=O)N/N=C(\C)CC(=O)Nc1cc(Cl)ccc1OC | inactive |
| C[C@H](CO)N1C[C@H](C)[C@@H](CN(C)Cc2ccc3c(c2)OCO3)OCc2cnnn2CCCC1=O | inactive |
| CC1(C(=O)NS(=O)(=O)c2ccccc2)CCN1C(=O)c1ccccc1 (configuration not stated) | inactive |
| CCOC(=O)c1cccc(NC(=O)CCn2nnc3ccccc32)c1 | 8.2 µM (active) |
| CCOC(=O)N1CCN(S(=O)(=O)c2ccc(OC)cc2)CC1 | inactive |

| Structure (SMILES) | Potency |
| --- | --- |
| CCCn1c(N)c(C(=O)CSc2nnc(Cc3cccs3)n2C2CC2)c(=O)[nH]c1=O | inactive |
| Nc1ccccc1-c1nc2ccncc2[nH]1 | inactive |
| CCCCOC(=O)c1ccc(NC(c2ccc(C)cc2)P(=O)(OC)OC)cc1 (configuration not stated) | inactive |
| Cc1c(C(=O)Nc2ccccn2)oc2ccc(Br)cc12 | 11.6 µM (active) |
| CNC(=S)N/N=C/c1cn(Cc2ccc(C)cc2)c2ccccc12 | 16.4 µM (active) |
| Cc1cccc(C(=O)N2CCc3cc(CNC(=O)Cc4ccc(F)cc4)ccc32)c1 | inactive |
| O=C(Cn1nnc(-c2ccc3c(c2)OCO3)n1)NCc1ccco1 | inactive |
| CC[C@@H]1CC2=C(C(=O)OC(C)(C)O2)[C@@H](CC)O1 | inactive |
| O=C(CSc1ccc(-c2ccc(F)cc2)nn1)Nc1ccc2c(c1)OCCO2 | inactive |
| CNC(=O)c1ccc(-c2nc(CN3CCc4ccccc43)c(C)o2)cc1 | inactive |
| COc1ccccc1CNC(=O)CCn1c(=O)sc2ccccc21 | inactive |
| COC(=O)[C@@]1(Cc2ccc(F)cc2)[C@H]2c3cc(C(=O)N(C)C)n(CCc4c[nH]c5ccc(OC)cc45)c3C[C@H]2CN1C(=O)c1ccccc1 | 18.4 µM (active) |
| COc1cccc(C(=O)Nc2nnc(S(=O)(=O)N(C)c3ccccc3)s2)c1 | inactive |
| O=S(=O)(N1CCOCC1)N1CCN(c2ccccc2F)CC1 | inactive |
| COc1ccc(C)cc1N(CC(=O)N1CCCC1)S(=O)(=O)c1ccccc1 | inactive |
| Cc1cccc(C(=O)C(O)(c2ccccc2)C2CCCCC2=O)c1 (configuration not stated) | inactive |
| C#C[C@]1(O)CC[C@H]2[C@@H]3CCC4=CC(=O)CC[C@@H]4[C@H]3CC[C@@]21CC | 13 µM (active) and 7.31 µM (active) |
| CCNC(=O)C1(C)CCCN1C(=O)c1ccc(N(C)C)cc1 (configuration not stated) | inactive |
| C=CCC[C@H](CCCCC)OC(=O)/C=C/[C@H](O)[C@@H](O)C[C@@H](O)CC=C | inactive |
| CCN1CCN(C(=O)c2ccc(CN(c3ccc(C)c(C)c3)S(C)(=O)=O)cc2)CC1 | inactive |
| Cc1cc(NC(=O)c2cc(-c3cccs3)on2)nn1Cc1ccc(Cl)cc1 | 9.2 µM (active) |
| C[C@H]1CN([C@@H](C)CO)C(=O)CCCn2cc(nn2)CO[C@@H]1CN(C)S(=O)(=O)c1cccs1 | inactive |
| COC(=O)c1ccc2c(c1)S(=O)(=O)NC2C (configuration not stated) | inactive |
| Cc1ccccc1-c1nc(CS(=O)(=O)CC(=O)Nc2cc(Cl)cc(Cl)c2)c(C)o1 | inactive |
| CCN(CC)CCN(C(=O)c1ccc(S(=O)(=O)N2CCOCC2)cc1)c1nc2cc3c(cc2s1)OCCO3 | inactive |

| Structure (SMILES) | Potency |
| --- | --- |
| CC(NS(=O)(=O)c1ccc(Br)cc1)C(=O)NCC1CCCO1 (configuration not stated) | inactive |
| CC(=O)NC(c1ccccc1)c1nc(-c2ccccc2C)cs1 (configuration not stated) | inactive |
| CCC(C(=O)OCC(=O)Nc1ccccc1-c1ccccc1)c1ccccc1 (configuration not stated) | inactive |
| Cc1[nH]c2ccccc2c1C(=O)C(=O)N(C)c1ccccc1 | inactive |
| Cn1c(=O)nc2n(-c3ccc(Br)cc3)c3cccc(Cl)c3cc-2c1=O | inactive |
| CCCCn1nnnc1C(c1ccccc1)N1CCN(c2ccccc2OC)CC1 (configuration not stated) | inactive |
| CSc1ccc(CN2CCC2(C)C(=O)Nc2ccc(C)c(O)c2)cc1 (configuration not stated) | inactive |
| CCn1c(SCC(=O)NCC2CCCO2)nc2ccccc21 (configuration not stated) | inactive |
| O=C(CSc1nnc(-c2ccco2)n1Cc1ccccc1)NC(=O)NCc1ccco1 | 20.6 µM (active) |
| Cc1cc2c(cc1C)NC(c1ccccn1)C1=C(CC(C)(C)CC1=O)N2 (configuration not stated) | inactive |
| COc1cccc(C(=O)NC(=O)Nc2ccc(-c3cc(C(F)(F)F)nn3-c3ccccc3)cc2)c1 | inactive |
| Cc1ccc(S(=O)(=O)N2C[C@@H](C)[C@]3(C2)[C@H](O)[C@H](OC(=O)NCc2ccccc2)C[C@H]2C(=O)N(c4ccccc4)C(=O)[C@H]23)cc1 | inactive |
| O=C(COc1ccc(Br)cc1F)NC1CCN(Cc2ccccc2)CC1 | inactive |
| CCOc1ccc(C(=O)NCC(=O)N2CCN(c3ccc(C(F)(F)F)cn3)CC2)cc1 | inactive |
| COCc1cccc(-c2csc(C(O)c3ccc(F)cc3)n2)c1 (configuration not stated) | inactive |
| CCOC(=O)c1c(C)[nH]c(C(=O)OCC(=O)N2CCCC2=O)c1C | inactive |
| CCc1ccc(NC(=O)Cn2nc(C)c([N+](=O)[O-])c2C)cc1 | inactive |
| CC(C)(C)c1ccc(C(=O)NCc2ccco2)cc1 | inactive |
| COc1cc(/C=C2\Oc3ccc(C#Cc4ccc(O)cc4)cc3C2=O)cc(OC)c1 | 7.31 µM (active) |
| O=C(NCc1ccccc1)C(c1ccc(F)cc1)N1CCN(C(=O)C2CCCO2)CC1 (configuration not stated) | inactive |
| CN(NC(=O)c1ccccc1)c1nc2ccccc2nc1C(F)(F)F | 4.61 µM (active) |
| Cc1cc(C)cc(OCC(=O)NC(C)c2ccccc2)c1 (configuration not stated) | inactive |
